Assay results from PubChem BioAssay (NCI).
Compounds without any hit were thinned out: in the full panel of roughly 83,000, 20% have a hit.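 Note: values are percent growth. 100 is the growth of untreated cells, values between 100 and 0 indicate rising inhibition; between -100 and 0 indicates cell death.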 A number with no mark means an inactive call. Activity calls are given as the source filed them. Rule for the calls: active = growth percent below 10; inactive = the rest.

Key:
Test in all cases: NCI-60 one-dose screen, 48 h (100 = growth as untreated, 0 = no growth, -100 = all killed)
Details in all cases: 10 µM unless noted
[1] = tested on: T-47D breast
[2] = tested on: BT-549 breast
[3] = tested on: MDA-MB-435 melanoma
[4] = tested on: SW-620 colon
[5] = tested on: MCF7 breast
[6] = tested on: HCT-116 colon
[7] = tested on: HCC-2998 colon
[8] = tested on: KM12 colon

| Structure (SMILES) | growth [1] | growth [2] [%] | growth [3] | growth [4] | growth [5] | growth [6] | growth [7] | growth [8] |
| --- | --- | --- | --- | --- | --- | --- | --- | --- |
| Cn1c2ccccc2c2ccccc21 | 90% | 106 | 103% | 106% | 106% | 107% | 110% | 101% |
| C[n+]1c2ccccc2c(Nc2ccc(NS(=O)(=O)CCCCN=C(N)N)cc2)c2ccc(N)cc21 | 21.9% | 88.7 | 87.8% | 59.1% | 19.7% | 37.3% | 40.6% | 42.3% |
| Nc1cc(N)c2nc(NCCc3ccc(Cl)c(Cl)c3)cnc2c1 | -27.2% (active) | 96.6 | -50% (active) | 51.3% | -43.5% (active) | -42.5% (active) | 44.7% | 35.6% |
| O=C(NCCO)C(F)(F)F | 95.8% | 106 | 108% | 105% | 95.6% | 108% | 97% | 107% |
| CC(C)CSc1nc(-c2ccc(F)cc2)c(C#N)c(N2CCCCC2)n1 | 91.2% | 88.9 | 98.6% | 97.8% | 83% | 89.5% | 104% | 86.1% |
| CC(=O)/C(=C\c1c(-c2ccccc2)[nH]c2ccccc12)S(=O)(=O)c1ccccc1 | 13% | 16.9 | 5.41% (active) | 12.1% | 10.1% | 9.03% (active) | 4.79% (active) | -10.1% (active) |
| O=C(/C(Br)=C/c1ccccc1)c1ccccc1 | -31.7% (active) | 95.8 | -11.2% (active) | -77.3% (active) | 0.441% (active) | -100% (active) | 94% | 53.3% |
| Oc1ccccc1/C=N/N=C\c1ccccc1Cl | 67.1% | 86.2 | 107% | 94.6% | 54.1% | 100% | 100% | 88.4% |
| Brc1c(-c2ccncc2)nc2n1CCS2 | 100% | 105 | 94% | 105% | 110% | 85% | 116% | 116% |
| O=C(N/N=C/c1ccccc1Cl)c1cccc2ccccc12 | 98.5% | 117 | 105% | 105% | 90.9% | 102% | 110% | 97.3% |
| Cc1cc(CSc2ccc(Cl)cc2)ccc1N | 84.1% | 55.6 | 104% | 126% | 112% | 101% | 97.7% | 70.7% |
| COc1ccc(C2C3(C#N)C(N)=NC(=C(C#N)C#N)C23C#N)cc1OC (stereo not drawn) | 110% | 93.3 | 107% | 106% | 108% | 112% | 122% | 118% |
| [2H]c1nc(=Nc2cc(NC(=O)C=C)c(N(C)CCN(C)C)cc2OC)[nH]c(-c2cn(C([2H])([2H])[2H])c3ccccc23)c1[2H] | 33% | 62.9 | 22.2% | 21.1% | 23.4% | 13.7% | 51% | 65.3% |
| COc1ccc(-c2nc(SCC(C)C)nc(Nc3ccc(C)cc3)c2C#N)cc1 | 32.4% | 85.8 | 86.7% | 54.4% | 70.3% | 33.5% | 92.5% | 80.8% |
| CCCNC(=O)Oc1ccc(/C(=C(/CC)Cc2ccccc2)c2ccc(OCCN(CC)CC)cc2)cc1 | 34.1% | 97.4 | 87.8% | 70.9% | 26.3% | 49.1% | 50% | 69.2% |
| C=CCNCCC#N | 96.3% | 105 | 109% | 110% | 99.5% | 100% | 116% | 115% |
